According to the supplement of paper PMC6555819:

Experiments:
Assay in all cases: PBM binding z-score (relative to random genomic background probes); higher = stronger binding; sequences stand for … in GC…GCGATTGACAGCGTAGAATGAAGG
[1] = test system: FXR:RXRa (NR concentration 270 nM, RXRa partner concentration 90 nM)
How it was run: (§1)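 Random background probes are the reference for binding z-scores. These scores derive from regression-normalized fluorescence on custom Agilent 4×180K protein-binding microarrays incubated 1 h with ligand-free nuclear receptor dimers. Binding was detected with antibodies against each partner (one per run).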

[2] = test system: LXRa:RXRa (NR concentration 270 nM, RXRa partner concentration 90 nM)
How it was run: as §1

[3] = test system: LXRa homodimer (NR concentration 270 nM)
How it was run: as §1

[4] = test system: LXRb:RXRa (NR concentration 270 nM, RXRa partner concentration 90 nM)
How it was run: as §1

[5] = test system: LXRb homodimer (NR concentration 270 nM)
How it was run: as §1

[6] = test system: PPARa:RXRa (NR concentration 270 nM, RXRa partner concentration 90 nM)
How it was run: as §1

[7] = test system: PPARg:RXRa (NR concentration 180 nM, RXRa partner concentration 90 nM)
How it was run: as §1

[8] = test system: PPARg:RXRa 270nM:90nM, anti-RXR (NR concentration 270 nM, RXRa partner concentration 90 nM)
How it was run: as §1

[9] = test system: PPARg:RXRa 30nM:10nM, anti-RXR (NR concentration 30 nM, RXRa partner concentration 10 nM)
How it was run: as §1

[10] = test system: PPARg:RXRa 90nM:30nM, anti-RXR (NR concentration 90 nM, RXRa partner concentration 30 nM)
How it was run: as §1

[11] = test system: PPARg:RXRa DBDmut IVT, anti-RXR (DBD mutation: RXRa K156A/R161A, NR concentration 270 nM, RXRa partner concentration 90 nM)
How it was run: as §1

[12] = test system: PPARg:RXRa IVT, anti-PPARg (NR concentration 270 nM, RXRa partner concentration 90 nM)
How it was run: as §1

[13] = test system: PPARg DBDmut:RXRa IVT, anti-PPARg (DBD mutation: PPARg1 K132A/R137A, NR concentration 270 nM, RXRa partner concentration 90 nM)
How it was run: as §1

[14] = test system: PPARg DBDmut IVT, anti-PPARg (DBD mutation: PPARg1 K132A/R137A, NR concentration 270 nM)
How it was run: as §1

[15] = test system: PPARg homodimer (NR concentration 180 nM)
How it was run: as §1

[16] = test system: PXR:RXRa (NR concentration 270 nM, RXRa partner concentration 90 nM)
How it was run: as §1

[17] = test system: PXR homodimer (NR concentration 270 nM)
How it was run: as §1

[18] = test system: RARa:RXR (NR concentration 270 nM, RXRa partner concentration 90 nM)
How it was run: as §1

[19] = test system: RARa homodimer (NR concentration 270 nM)
How it was run: as §1

[20] = test system: RARb:RXRa (NR concentration 270 nM, RXRa partner concentration 90 nM)
How it was run: as §1

Sequence	PBM binding z-score [1]	PBM binding z-score [2]	PBM binding z-score [3]	PBM binding z-score [4]	PBM binding z-score [5]	PBM binding z-score [6]	PBM binding z-score [7]	PBM binding z-score [8]	PBM binding z-score [9]	PBM binding z-score [10]	PBM binding z-score [11]	PBM binding z-score [12]	PBM binding z-score [13]	PBM binding z-score [14]	PBM binding z-score [15]	PBM binding z-score [16]	PBM binding z-score [17]	PBM binding z-score [18]	PBM binding z-score [19]	PBM binding z-score [20]
AGAATGACGTTACCAAAGATCAGGGAAACGCTTG	-0.187	-0.0658	-0.236	-0.336	-0.144	-0.289	0.77	0.125	0.189	0.17	-0.672	-0.0252	0.249	0.258	0.216	-0.527	-0.0125	-0.159	0.157	-0.301
TTACCAAAGTGAAGGTCGTTGATCCCTCTGTAGA	2.06	2.07	-0.0239	1.33	-0.489	1.15	-0.21	0.882	0.58	0.768	0.0303	0.266	-1.3	-0.698	0.00936	1.15	0.234	1	-0.568	0.632
AGAACGAGGGCAATGAGTTGATACCACGGGTGGC	0.296	0.211	-0.493	-0.174	-0.279	1.36	1.5	0.94	-0.0193	0.369	3.03	2.47	0.451	0.33	0.443	1.66	5.24	0.38	-0.193	2.19
ATCTATAGGTAAAGTTCAGTGAAAGATCGATAGA	1.21	1.7	1.38	1.19	0.71	2.2	3.67	4.69	2.81	4.71	1.31	1.74	1.49	1.19	1.41	1.99	1.33	1.21	1.04	2.62
AGTCAAGGTTCACTAGGTAACGTAAGATTCAGCT	3.03	3.03	0.713	1.93	0.445	3.59	4.38	4.46	1.58	3.65	2.7	4.17	0.684	1.3	1.04	1.83	0.833	1.9	-0.0473	2.75
GCTGCTAGGTCAACTGATGGTCGGCTAAAGCTCG	3.88	3.08	0.00529	1.89	-0.133	3.7	2.39	3.16	0.547	1.99	4.58	4.01	0.404	-0.469	0.839	1.4	-0.734	2.31	-0.561	4.45
CGTCCAAGGTTAATGCTAGGTCAGTGAAAGCATT	1.98	4.46	1.76	2.28	-0.518	2.21	0.161	0.685	-0.233	0.133	1.24	1.56	0.173	-0.333	1.1	1.81	0.209	2.86	-0.141	2.83
TGTCAAAGTTCAAAGGTAACGTAAGTATCCACAC	6.82	6.64	4.55	4.83	2.02	5.9	8.46	7.64	5.11	7.32	0.64	4.66	1.24	1.15	2.16	5.77	3.43	6.45	0.967	5.11
TCTGCGAGGTCAACGATGGTCAGCTAATCTGCTA	6.96	5.84	1.07	4.75	1.01	5.65	5.8	6.12	3.37	4.91	3.66	4.67	0.567	1.25	3.27	5.4	1.03	5.37	0.126	5.18
ACTATTAGTTGACTTAGGGCAGCCGATACGACGC	-0.0135	-0.0603	0.0917	-0.372	0.721	-0.383	0.697	0.151	-0.128	0.0745	0.0635	0.0175	1.35	0.429	-0.15	-0.251	-0.115	-0.045	0.705	0.758
GCAGACAGGTGACACGCAGGTAACTCAGGGTGGC	-0.0725	-0.255	-0.585	-0.69	-1.06	0.614	0.69	-0.241	-0.412	-0.395	0.596	1.21	-0.103	-0.383	-0.125	-0.218	-0.476	0.24	-0.572	0.684
ATACCTAGGTGATCGTGAGGTCGTTGATACTAAC	1.53	1.12	0.563	1.35	0.0825	1.55	0.632	0.766	0.387	0.954	1.24	1.46	0.324	0.924	0.783	2.64	2	2.04	0.311	1.09
CCTACTGGGCCATCATGTCATTGATATCAACGTT	-0.0902	-0.142	-0.139	0.0528	-0.132	0.932	1.49	2.01	0.718	1.35	4.06	4.28	0.246	0.754	0.785	-0.129	0.119	0.097	-0.0554	0.332
TTACTAAGGTGAAGGTCGTTGATCCCTCTGTAGA	3.06	2.12	0.0636	2.08	-0.257	3.76	5.8	6.91	5.91	7.51	3.98	4.68	1.15	0.702	1.39	1.84	0.493	2.6	0.0273	2.58
